Assay results reported in PubChem BioAssay (Tox21).
Where “and” joins values, the source holds several entries; their conditions need not be identical. Equal values may be shown once. Inconclusive results are not listed. Where a call stands in place of a potency, no number is given. Some compounds were tested as several samples or in several runs, with calls that do not always agree. Calls of active or inactive are those of the source. Unless noted, calls follow the shape of the dose curve; as a rule, active = well fitted curve in the direction sought with a large enough effect in the repeat runs; inconclusive = weak or mixed curves; inactive = no such curve, though single readings can be large; an effect the other way counts as inactive or inconclusive.

Tests used:
[1] = target: Thyrotropin receptor (Homo sapiens) (UniProt P16473); assay: qHTS assay to identify small molecule antagonists of the thyroid stimulating hormone receptor (TSHR) signaling pathway (AID 1259385; calls by dose curve; also: nearly all actives have a fitted effect of over 20% in size)
Thyrotropin receptor (Homo sapiens), sequence (P16473 whole entry, looked up): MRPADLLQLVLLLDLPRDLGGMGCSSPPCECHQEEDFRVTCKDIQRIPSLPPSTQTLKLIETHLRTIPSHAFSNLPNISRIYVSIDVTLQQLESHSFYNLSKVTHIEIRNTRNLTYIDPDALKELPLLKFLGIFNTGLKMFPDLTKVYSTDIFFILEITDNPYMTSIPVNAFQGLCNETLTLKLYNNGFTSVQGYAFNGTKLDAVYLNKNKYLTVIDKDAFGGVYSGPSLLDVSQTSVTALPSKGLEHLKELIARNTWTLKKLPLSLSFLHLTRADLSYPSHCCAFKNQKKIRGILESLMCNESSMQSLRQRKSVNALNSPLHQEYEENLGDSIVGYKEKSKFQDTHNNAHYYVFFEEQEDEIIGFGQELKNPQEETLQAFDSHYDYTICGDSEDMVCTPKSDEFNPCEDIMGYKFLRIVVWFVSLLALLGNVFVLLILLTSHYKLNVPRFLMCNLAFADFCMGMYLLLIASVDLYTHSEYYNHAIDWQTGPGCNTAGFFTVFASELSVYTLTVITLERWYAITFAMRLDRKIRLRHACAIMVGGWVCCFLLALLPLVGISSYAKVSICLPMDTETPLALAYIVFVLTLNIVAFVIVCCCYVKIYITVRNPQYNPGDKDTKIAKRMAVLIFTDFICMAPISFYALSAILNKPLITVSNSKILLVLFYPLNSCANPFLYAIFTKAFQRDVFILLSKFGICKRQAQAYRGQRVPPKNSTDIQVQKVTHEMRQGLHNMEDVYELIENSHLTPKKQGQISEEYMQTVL
Procedure, shortened: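 TSHR-HEK293 cells were plated and held 18 h at 37C/5% CO2, then given compound plus Ro20-1724 and stimulated with TSH at 1.5 ng/mL final. After 30 min at room temperature, cAMP was detected with cAMP-d2/anti-cAMP-cryptate (1 h) by fluorescence.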

[2] = qHTS assay to identify small molecule agonists of the estrogen receptor alpha (ER-alpha) signaling pathway in the presence of an antagonist - cell viability counter screen (AID 1259386);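 also: cells exposed to compounds for 22 h at 37 °C before the viability read; nearly all actives have a fitted effect of over 30% in size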; also: potency is read from the fitted curve at half-maximal effect
Procedure, shortened: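 VM7Luc4E2, stripped-serum pre-culture 5 d; 24hr plating; +ICI-182,780 10.0nM final; cpds 15 conc, 22hr, 37C/5% CO2; CellTiter-Fluor added at 21hr, fluorescence 1hr later.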

[3] = target: Progesterone receptor (Homo sapiens) (UniProt P06401); assay: qHTS assay to identify small molecule agonists of the progesterone receptor (PR) signaling pathway (AID 1346784; calls by dose curve; also: nearly all actives have a fitted effect of over 30% in size; also: potency is read from the fitted curve at half-maximal effect)
Progesterone receptor (Homo sapiens), sequence (P06401 whole entry, looked up): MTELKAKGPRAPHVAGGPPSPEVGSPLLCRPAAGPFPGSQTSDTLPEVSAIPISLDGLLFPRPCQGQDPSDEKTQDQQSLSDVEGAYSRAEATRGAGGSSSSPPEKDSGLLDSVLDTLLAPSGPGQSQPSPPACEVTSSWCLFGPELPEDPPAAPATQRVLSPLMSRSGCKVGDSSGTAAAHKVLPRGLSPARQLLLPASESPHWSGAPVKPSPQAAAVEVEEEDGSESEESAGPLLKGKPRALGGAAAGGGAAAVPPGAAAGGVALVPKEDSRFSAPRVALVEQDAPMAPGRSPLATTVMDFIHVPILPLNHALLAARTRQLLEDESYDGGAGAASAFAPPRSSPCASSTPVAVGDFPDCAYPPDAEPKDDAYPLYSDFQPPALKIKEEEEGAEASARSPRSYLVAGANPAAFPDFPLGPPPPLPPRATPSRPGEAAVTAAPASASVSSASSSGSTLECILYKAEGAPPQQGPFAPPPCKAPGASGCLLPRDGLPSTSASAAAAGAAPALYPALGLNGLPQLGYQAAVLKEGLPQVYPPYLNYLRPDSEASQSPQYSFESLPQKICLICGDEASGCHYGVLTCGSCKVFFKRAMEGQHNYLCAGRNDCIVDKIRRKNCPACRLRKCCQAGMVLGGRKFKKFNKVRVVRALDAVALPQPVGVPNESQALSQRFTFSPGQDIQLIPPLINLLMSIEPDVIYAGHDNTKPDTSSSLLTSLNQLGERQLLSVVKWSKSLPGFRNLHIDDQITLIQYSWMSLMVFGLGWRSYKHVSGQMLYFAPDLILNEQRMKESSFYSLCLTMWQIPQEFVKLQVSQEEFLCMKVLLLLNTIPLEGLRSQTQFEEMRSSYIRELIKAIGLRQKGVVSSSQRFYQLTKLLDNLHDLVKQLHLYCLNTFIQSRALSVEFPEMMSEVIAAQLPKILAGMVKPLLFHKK
Procedure, shortened: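 PR-UAS-bla HEK 293T cells carrying a UAS-driven beta-lactamase reporter were seeded in medium with 2% charcoal-stripped FBS, preincubated 6 hr at 37C, then exposed to compounds in DMSO for 16 hr; agonism was read by LiveBLAzer B/G FRET fluorescence.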

[4] = qHTS assay to identify small molecule antagonists of the progesterone receptor (PR) signaling pathway - cell viability counter screen (AID 1346798); also: series mostly up to about 92 µM; nearly all actives have a fitted effect of over 50% in size
Procedure, shortened: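 PR-UAS-bla HEK293T cells in medium with 2% charcoal-stripped FBS were treated with compounds plus R5020 for 16 hr at 37C. Cell viability was then read by CellTiter-Glo luminescence after 30 min at room temperature in the same wells.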

[5] = qHTS assay to identify small molecule agonists of the progesterone receptor (PR) signaling pathway - cell viability counter screen (AID 1346799; calls by dose curve; also: nearly all actives have a fitted effect of over 45% in size)
Procedure, shortened: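 PR-UAS-bla HEK293T cells, 3,000 per well in medium with 2% charcoal-stripped FBS, were preincubated 6 hr at 37C, then exposed to compounds for 16 hr; viability was read as CellTiter-Glo luminescence after 30 min at room temperature.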

[6] = qHTS assay to identify small molecule antagonists of the TGF-beta/Smad signaling pathway - cell viability counter screen (AID 1346824); also: nearly all actives have a fitted effect of over 50% in size
Procedure, shortened: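 SBE-bla HEK 293T cells were plated overnight at 37 C, then given compounds in DMSO plus TGF-beta1 (added as 0.25 ng/mL solution) for 5 hr. After the bla read, CellTiter-Glo was added to the same wells and luminescence read after 30 min at room temperature.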

[7] = qHTS assay to identify small molecule agonists of the TGF-beta/Smad signaling pathway - cell viability counter screen (AID 1346829); also: top concentration of the series differs between compounds; nearly all actives have a fitted effect of over 45% in size
Procedure, shortened: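 Tox21 qHTS format: SBE-bla HEK 293T cells treated with DMSO-dissolved compounds for 5 hr; CellTiter-Glo luminescence after 30 min at room temperature.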

[8] = qHTS assay to identify small molecule agonists of the TGF-beta/Smad signaling pathway (AID 1346859; active = well fitted activation curve with a large enough effect in the signal ratio in the repeat runs, not every such curve was filed as active; the % refers to the signal ratio; also: series mostly up to about 77 µM)
Procedure, shortened: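 HEK 293T cells stably carrying a beta-lactamase reporter driven by the Smad binding element were seeded overnight, exposed to DMSO-dissolved compounds for 5 hr at 37 C, 5% CO2, then loaded with FRET substrate for 2 hr at room temperature.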

[9] = target: Thyrotropin-releasing hormone receptor (Homo sapiens) (UniProt P34981); assay: qHTS assay to identify small molecule antagonists of the thyrotropin-releasing hormone receptor (TRHR) signaling pathway (AID 1346877; active = well fitted inhibition curve with a large enough effect in the repeat runs, not every such curve was filed as active; also: series mostly up to about 51 µM)
Thyrotropin-releasing hormone receptor (Homo sapiens), sequence (P34981 whole entry, looked up): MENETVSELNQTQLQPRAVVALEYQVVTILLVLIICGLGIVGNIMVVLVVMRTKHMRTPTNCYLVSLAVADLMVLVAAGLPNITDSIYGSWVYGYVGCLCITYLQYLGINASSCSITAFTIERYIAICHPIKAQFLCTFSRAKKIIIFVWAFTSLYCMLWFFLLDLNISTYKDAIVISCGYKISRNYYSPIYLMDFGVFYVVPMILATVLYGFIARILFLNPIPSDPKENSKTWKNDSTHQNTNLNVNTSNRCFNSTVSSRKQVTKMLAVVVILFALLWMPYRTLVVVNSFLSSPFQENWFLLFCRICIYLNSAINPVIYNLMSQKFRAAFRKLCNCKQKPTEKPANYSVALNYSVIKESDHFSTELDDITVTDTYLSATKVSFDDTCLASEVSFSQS
Procedure, shortened: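 Intracellular calcium fluorescence, read kinetically every second over 3 min, reports TRH-evoked signalling in HEK293 cells carrying TRHR. Test compounds were added 5 min ahead of a 1 nM TRH challenge.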

[10] = target: Thyrotropin-releasing hormone receptor (Homo sapiens) (UniProt P34981); assay: qHTS assay to identify small molecule agonists of the thyrotropin-releasing hormone receptor (TRHR) signaling pathway (AID 1346891; calls by dose curve; also: series mostly up to about 58 µM)
Procedure, shortened: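 TRHR-expressing HEK293 cells were plated 18 h at 37 °C/5% CO2, loaded with calcium dye 2 h at 37 °C, then given compound in DMSO; fluorescence was read kinetically for 3 min at 1 s intervals.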

[11] = Human pregnane X receptor (PXR) small molecule agonists, qHTS cell viability counter screen (AID 1346977); also: nearly all actives have a fitted effect of over 50% in size; also: potency is read from the fitted curve at half-maximal effect
Procedure, shortened: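 PXR-Luc HepG2 cells in medium with 5% charcoal-stripped FBS were pre-incubated 5hr, then exposed to compounds for 24hr at 37C. Viability was read in the same wells by CellTiter-Fluor fluorescence, reagent added after 23hr with a 1hr incubation.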

[12] = Caspase-3/7 induction in HepG2 cells by small molecules, qHTS assay (AID 1346978); also: nearly all actives have a fitted effect of over 15% in size
Procedure, shortened: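 Wild-type HepG2 cells (2,000/well) were settled 5 h at 37 C, 5% CO2, then exposed to compounds in DMSO for 17 h. Caspase-3/7 activity was read by luminescence 30 min after adding Caspase-Glo 3/7 reagent at room temperature.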

[13] = Caspase-3/7 induction in CHO-K1 cells by small molecules, qHTS cell viability counter screen (AID 1346979); also: nearly all actives have a fitted effect of over 35% in size; also: potency is read from the fitted curve at half-maximal effect
Procedure, shortened: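 Wild-type CHO-K1 cells were seeded at 1,500 per well, rested 5hr at 37 C, then exposed to compounds in DMSO. After 16hr, CellTiter-Fluor reagent was added and fluorescence read 1hr later as the viability measure.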

[14] = Caspase-3/7 induction in CHO-K1 cells by small molecules, qHTS assay (AID 1346980); also: nearly all actives have a fitted effect of over 15% in size
Procedure, shortened: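 Wild-type cells were seeded at 1,500 per well and settled 5 hr at 37 C, 5% CO2, then exposed to DMSO-dissolved compounds for 17 hr. Caspase-Glo 3/7 reagent was added, and luminescence was read after 30min at room temperature.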

[15] = Caspase-3/7 induction in HepG2 cells by small molecules, qHTS cell viability counter screen (AID 1346981); also: nearly all actives have a fitted effect of over 30% in size; also: potency is read from the fitted curve at half-maximal effect
Procedure, shortened: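 HepG2, WT, 2,000 cells/well; 5 hr pre-incubation 37 C/5% CO2; compound pin-transferred from DMSO; 16 hr exposure; CellTiter-Fluor, 1 hr; fluorescence read.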

[16] = target: Nuclear receptor subfamily 1 group I member 2 (Homo sapiens) (UniProt O75469); assay: Human pregnane X receptor (PXR) small molecule agonists, qHTS assay (AID 1346982); also: nearly all actives have a fitted effect of over 35% in size; also: potency is read from the fitted curve at half-maximal effect
Nuclear receptor subfamily 1 group I member 2 (Homo sapiens), sequence (O75469 whole entry, looked up): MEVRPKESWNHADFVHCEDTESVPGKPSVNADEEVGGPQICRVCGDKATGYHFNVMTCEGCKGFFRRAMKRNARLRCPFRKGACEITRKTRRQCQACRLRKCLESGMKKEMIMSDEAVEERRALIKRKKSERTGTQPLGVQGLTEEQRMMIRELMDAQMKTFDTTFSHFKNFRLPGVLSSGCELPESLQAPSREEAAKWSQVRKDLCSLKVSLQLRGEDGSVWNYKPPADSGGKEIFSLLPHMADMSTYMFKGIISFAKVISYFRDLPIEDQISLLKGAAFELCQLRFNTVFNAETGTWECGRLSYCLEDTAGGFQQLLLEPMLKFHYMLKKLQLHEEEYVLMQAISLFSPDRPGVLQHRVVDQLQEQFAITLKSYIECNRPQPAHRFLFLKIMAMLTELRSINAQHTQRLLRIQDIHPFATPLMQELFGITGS
Procedure, shortened: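 Luciferase signal from ONE-Glo (30 min, room temperature) measured activation of hPXR-driven CYP3A4 reporter expression in PXR-Luc HepG2 cells treated with compounds for 24 hr at 37 C.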

[17] = target: Progesterone receptor (Homo sapiens) (UniProt P06401); assay: qHTS assay to identify small molecule antagonists of the progesterone receptor (PR) signaling pathway (AID 1346795; active = well fitted inhibition curve with a large enough effect in the signal ratio in the repeat runs, not every such curve was filed as active; the % refers to the signal ratio; also: potency is read from the fitted curve at half-maximal effect)
Procedure, shortened: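 PR-UAS-bla HEK293T cells carrying a UAS-driven beta-lactamase reporter were plated in medium with 2% charcoal-stripped FBS and rested 6 hr at 37C. Compounds were added with 1 nM R5020 (final) for 16 hr, then FRET substrate loaded 2 hr at room temperature.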

[18] = target: Nuclear receptor subfamily 1 group I member 2 (Rattus norvegicus) (UniProt Q9R1A7); assay: Rat pregnane X receptor (rPXR) activation by small molecules, qHTS assay (AID 1346983); conditions: rPXR luciferase reporter cells, One-Glo luminescence, 24 h; max activation: stronger effect = higher value; also: potency is read from the fitted curve at half-maximal effect; nearly all actives have a fitted effect of over 20% in size
Nuclear receptor subfamily 1 group I member 2 (Rattus norvegicus), sequence (Q9R1A7 whole entry, looked up): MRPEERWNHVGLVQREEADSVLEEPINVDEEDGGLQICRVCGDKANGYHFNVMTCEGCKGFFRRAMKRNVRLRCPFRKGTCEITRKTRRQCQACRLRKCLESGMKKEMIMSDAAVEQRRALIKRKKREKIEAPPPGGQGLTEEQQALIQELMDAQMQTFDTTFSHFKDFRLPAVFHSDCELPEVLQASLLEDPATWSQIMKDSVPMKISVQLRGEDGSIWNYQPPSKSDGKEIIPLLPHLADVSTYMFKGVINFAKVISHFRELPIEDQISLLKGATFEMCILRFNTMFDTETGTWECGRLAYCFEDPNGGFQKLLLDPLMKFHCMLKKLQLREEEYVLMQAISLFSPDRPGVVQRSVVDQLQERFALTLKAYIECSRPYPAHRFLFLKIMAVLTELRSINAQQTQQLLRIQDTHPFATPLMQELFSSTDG
Procedure, shortened: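 Cell-based rPXR luciferase reporter assay, 2,000 cells per well, rested 5hr at 37 C before compound addition in DMSO, then 24 hr at 37 C. One-Glo reagent was added and luminescence read after 30 min at room temperature.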

[19] = target: Nuclear receptor subfamily 1 group I member 2 (Homo sapiens) (UniProt O75469); assay: CYP3A4 induction through human pregnane X receptor (PXR) by small molecules, qHTS assay (AID 1346984); also: nearly all actives have a fitted effect of over 40% in size
Procedure, shortened: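 Luminescence readout: luciferase signal after One-Glo (30 min, room temperature), following 3 h at 37C with 3uM final Luciferin-IPA P450 substrate. Cells were DPX-2 (HepG2, PXR/CYP3A4-luc co-transfected) dosed for 24 h.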

Compound | outcome [1] | Potency [2] | Potency [3] | Potency [4] | Potency [5] | Potency [6] | Potency [7] | outcome [8] | outcome [9] | Potency [10] | Potency [11] | Potency [12] | Potency [13] | Potency [14] | Potency [15] | Potency [16] | Potency [17] | Potency [18] | outcome [19]
COCC(C)O (stereo not given) | inactive | inactive | inactive | inactive | inactive | inactive | inactive | inactive | inactive | inactive | inactive | inactive | inactive | inactive | inactive | inactive |  |  | 
CC1COc2ccccc2N1C(=O)C(Cl)Cl (stereo not given) | inactive | inactive | inactive |  |  | inactive | inactive | inactive | inactive |  | 39.8 µM (active) | inactive | 27.3 µM (active) and 30.6 µM (active) | inactive | 61 µM (active) and 27.3 µM (active) | 61 µM (active) and 54.4 µM (active) | 30.6 µM (active) and 24.3 µM (active) |  | 
O=C(c1ccc(O)cc1)c1ccc(O)cc1O | inactive | inactive | inactive |  |  | inactive | inactive | inactive | inactive | inactive | inactive | inactive | inactive | inactive | inactive | 61.8 µM (active) and 48.6 µM (active) | 19.5 µM (active) |  | 
CCCCC/C=C\C/C=C\CCCCCCCC(=O)OC | inactive | inactive | inactive | inactive | inactive | inactive | inactive | inactive |  |  | inactive | inactive | inactive and 61.1 µM (active) | inactive | inactive | 67.8 µM (active) and 61.1 µM (active) |  |  | 
O=C(O)c1cc(-c2ccccc2)nc2ccccc12 | inactive | inactive | 779 nM (active) and inactive | inactive | inactive | inactive | inactive | inactive | inactive |  | inactive | inactive | inactive | inactive | inactive | inactive |  |  | 
C=C(C#N)C(=O)OCC | inactive | inactive | inactive | inactive | inactive | inactive | inactive | inactive | inactive | inactive | inactive | inactive | inactive and 61.1 µM (active) | inactive | inactive | inactive |  |  | 
CC1(C)CC(N=C=O)CC(C)(CN=C=O)C1 (stereo not given) | inactive | inactive | inactive |  | inactive | inactive | inactive | inactive | inactive | inactive | inactive |  | inactive | inactive | inactive | inactive | inactive |  | 
CCCCOCCOCCOC(=O)CCCCC(=O)OCCOCCOCCCC | inactive | inactive | inactive | inactive | inactive | inactive | inactive | inactive | inactive | inactive | inactive |  | inactive | inactive | inactive | inactive |  |  | 
CCC(C)C=O (stereo not given) | inactive | inactive | inactive | inactive | inactive | inactive | inactive | inactive | inactive | inactive | inactive | inactive | inactive | inactive | inactive | inactive |  |  | 
CC(C)Cc1ccccc1 | inactive | inactive | inactive |  | inactive | inactive | inactive | inactive | inactive |  | inactive | inactive | inactive | inactive | inactive | inactive | inactive |  | 
CC#C[C@]1(O)CC[C@H]2[C@@H]3CCC4=CC(=O)CCC4=C3[C@@H](c3ccc(N(C)C)cc3)C[C@@]21C | inactive | inactive | inactive | inactive | inactive | inactive | inactive |  | inactive | inactive | inactive |  | 30.6 µM (active) | inactive | 30.6 µM (active) | 48.6 µM (active) and 23.7 µM (active) |  | 10 µM (active) | inactive
CCc1ccc(O)cc1 | inactive | inactive | inactive | inactive | inactive | inactive | inactive | inactive |  |  | inactive | inactive | inactive | inactive | inactive | inactive |  |  | 
O=C(Oc1ccccc1)c1ccc(O)cc1 | inactive | inactive | inactive | inactive | inactive | inactive | inactive | inactive | inactive |  | inactive |  | inactive | inactive | inactive | inactive |  |  | 
CCCCC(CC)COC(=O)/C=C\C(=O)OCC(CC)CCCC (stereo not given) | inactive | inactive | inactive |  | inactive | inactive | inactive | inactive | inactive | inactive | inactive |  | inactive | inactive | inactive | 48.5 µM (active) and inactive | inactive |  | 
CC(C)(N=C=O)c1cccc(C(C)(C)N=C=O)c1 | inactive | inactive | inactive | inactive | inactive | inactive | inactive | inactive | inactive | inactive | inactive | inactive | inactive | inactive | inactive | 10.8 µM (active) and 61.1 µM (active) |  |  | 
CC(C)(C)C(=O)C1C(=O)c2ccccc2C1=O | inactive | 60.5 µM (active) and 61.1 µM (active) | inactive | inactive | inactive | inactive | inactive | inactive |  |  | 50.1 µM (active) | inactive | 27 µM (active) and 43.3 µM (active) | inactive | 60.5 µM (active) | 60.5 µM (active) and inactive |  |  | 
